# Test results taken from paper PMC5540273 (PLoS ONE, 2017).
# Assays:
# Conditions in all cases: concentration: 1 μM, replicates: in singlicate; n = 1
# WNK1 = test system: WNK1
# WNK2 = test system: WNK2
# WNK3 = test system: WNK3
# WNK4 = test system: WNK4
# YANK1 = test system: T1, YANK1
# T1 construct: gene STK32A
# YANK2 = test system: T2, YANK2
# T2 construct: gene STK32B
# YANK3 = test system: T3, YANK3
# T3 construct: gene STK32C
# YES = test system: T4, YES
# T4 construct: gene YES1
# YSK1 = test system: T5, YSK1
# T5 construct: gene STK25
# YSK4 = test system: T6, YSK4
# T6 construct: gene MAP3K19
# 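Further: KINOMEscan kinase panel screen.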
Structure (SMILES),%Inh (WNK1) [%],%Inh (WNK2) [%],%Inh (WNK3) [%],%Inh (WNK4) [%],%Inh (YANK1) [%],%Inh (YANK2) [%],%Inh (YANK3) [%],%Inh (YES) [%],%Inh (YSK1) [%],%Inh (YSK4) [%]
COc1ccc(-c2coc3ccc(-c4nnc(SCc5ccc(OC)c(C(F)(F)F)c5)o4)cc23)cc1,0,31,0,4,10,0,0,12,0,20
Cl.c1ccc(-c2ccc3c(Nc4ccc5[nH]ncc5c4)ccnc3c2)nc1 [GW440137],11,14,19,28,3,1,7,14,9,51
CCS(=O)(=O)c1ccc(OC)c(Nc2nccc(-c3c(-c4cccc(NC(=O)c5c(F)cccc5F)c4)nn4ncccc34)n2)c1 [GSK326180],17,35,18,14,0,56,24,90.1,0,33
COc1cc(Nc2nccc(-c3c(-c4cccc(NC(=O)c5c(F)cccc5F)c4)nn4ccccc34)n2)cc(OC)c1OC [GSK323521],27,59,54,19,11,0,14,8,3,93.6
O=C(O)C(F)(F)F.O=C(O)C(F)(F)F.O=c1[nH]ccc2nc(N[C@@H]3CCCNC3)nc(Nc3ccc(S(=O)(=O)N4CCOCC4)cc3)c12 [GSK2177277],0,29,13,0,96.6,89,74,75,94.2,99.7
O=C(NC1CCN(c2ccnc(Nc3ccc(F)cc3)n2)C1)c1cc2ccccc2s1 (stereo not drawn) [GSK1379716],20,22,33,46,0,20,29,20,19,14
c1ccc(-c2cnc3nccnn23)cc1 [AH20685],0,2,1,0,6,0,0,0,0,0
CCn1c(-c2nonc2N)nc2c(C#CC(C)(C)O)nc(OC[C@H](N)c3ccccc3)cc21 [GSK943949],0,0,0,31,0,0,31,19,0,100
COc1cccc(NC(=O)NC2CCN(c3ccnc(Nc4cc(OC)c(OC)c(OC)c4)n3)C2)c1 (stereo not drawn) [GSK1379763],8,11,26,11,1,0,4,1,6,31
Nc1ncnc2c1nc(-c1ccccc1)n2-c1ccccc1 [SKF-97293],47,5,48,28,3,21,0,0,4,54
Cl.NC(=O)c1cccc(Nc2nccc(Nc3ccc(Oc4c(Cl)cccc4Cl)c(Cl)c3)n2)c1 [GW659009],3,0,12,0,4,0,5,39,0,3
COc1cccc(-c2ccc3c(NC(=O)C4CC4)n[nH]c3n2)c1 [SB-710903],45,57,66,87,0,2,0,13,0,92.3
COc1cc(Nc2nccc(-c3c(-c4cccc(NC(=O)c5c(F)cccc5F)c4)nn4ncccc34)n2)cc(OC)c1OC [GSK327238],1,0,0,0,50,89,56,100,56,7
Cn1cc(-c2ccc3c(c2)CCN3C(=O)Cc2cccc(Cl)c2)c2c(N)ncnc21 [GSK2606590],13,18,25,5,10,0,21,21,18,98.2
O=C(Nc1cccc(-c2nn3ncccc3c2-c2ccnc(Nc3ccccc3)n2)c1)c1c(F)cccc1F [GSK198271],2,60,0,0,63,38,18,99.5,20,18
O=c1[nH]cc(-c2ccc(N3CCOCC3)cc2)c2sc(-c3cn[nH]c3)cc12 [GSK2276055],7,1,8,0,8,0,16,0,26,98.1
COc1cccc(C2=C(Nc3ccc(Cl)c(C(=O)O)c3)C(=O)NC2=O)c1 [SB-390769],100,8,100,43,100,7,0,8,0,100
CN(C)Cc1ccc(-c2ccc3c(Nc4ccc(Oc5ccccn5)cc4)ccnc3c2)o1 [GW567148],17,14,46,19,0,0,20,64,0,30
FC(F)(F)c1ccc(/C=C/c2cncnc2Nc2ccc3[nH]c(Cc4ccccc4)nc3c2)cc1 [GW709199],0,0,0,0,0,0,0,0,0,73
O=C(Nc1cccc(-c2nn3ccccc3c2-c2ccnc(Nc3cccc(C(F)(F)F)c3)n2)c1)c1c(F)cccc1F [GSK292658],5,15,0,27,12,7,23,95.2,0,0
Fc1ccc(-c2ncn(C3CCNCC3)c2-c2ccnc(Oc3ccc(-c4ccccc4)cc3)n2)cc1 [SB-245391],42,0,32,0,90.8,85,86,0,18,47
Oc1cc(Nc2ccnc3cc(I)ccc23)ccc1F [GW552771],1,4,34,35,10,22,31,26,0,79
Cl.Cl.NCC(C(=O)Nc1cc(Br)c(-c2ccnc3[nH]ccc23)s1)c1ccccc1 (stereo not drawn) [GSK1269851],7,100,25,11,8,0,0,7,0,95.5

Structure (SMILES),%Inh (WNK1) [%],%Inh (WNK2) [%],%Inh (WNK3) [%],%Inh (WNK4) [%],%Inh (YANK1) [%],%Inh (YANK2) [%],%Inh (YANK3) [%],%Inh (YES) [%],%Inh (YSK1) [%],%Inh (YSK4) [%]
Cl.Cl.NCC(NCc1ccc(-c2ccnc3[nH]ccc23)s1)c1ccccc1 (stereo not drawn) [GSK1321565],0,11,26,0,0,0,0,0,0,99.3
Cc1ccc(S(=O)(=O)Nc2ccc(Nc3nccc(Nc4cccc5[nH]ncc45)n3)cc2)cc1 [GSK581271],4,0,26,16,0,0,3,30,13,67
Cn1cc(-c2ccc3c(c2)CCN3C(=O)Cc2cccc(F)c2)c2c(N)ncnc21 [GSK2603358],13,0,48,59,0,0,4,22,31,98.2
Nc1n[nH]c2cnc(-c3ccccc3)cc12 [SB-642124],8,2,33,38,12,0,17,24,1,95.9
c1ccc(Oc2ccc(Nc3ccnc4cc(-c5ccc(CNCCN6CCOCC6)o5)ccc34)cc2)nc1 [GW567145],0,21,43,8,0,0,32,48,2,35
Nc1ncc(-c2ccc3nccc(-c4ccncc4)c3c2)cc1S(=O)(=O)N1CCOCC1 [GSK1627798],0,0,4,9,4,0,22,0,0,88
Nc1ncc(-c2cccnc2)c2scc(-c3ccc4c(c3)CCN4C(=O)Cc3ccccc3)c12 [GSK683281],17,28,12,0,21,10,29,28,27,46
C[C@@H](Oc1cc(-n2cnc3cc(-c4ccnc(NCCS(C)(=O)=O)c4)ccc32)sc1C(N)=O)c1ccccc1Cl [GSK907232],37,80,88,37,6,0,32,47,14,96.7
O=C(Nc1ccccc1F)NC1CCN(c2ccnc(Nc3ccc(F)cc3)n2)CC1 [GSK1379800],9,6,37,34,0,0,1,4,0,14
O=C(Nc1cccc(-c2nn3ccccc3c2-c2ccnc(Nc3cccc(F)c3)n2)c1)c1c(F)ccc(F)c1Cl [GSK357952],3,0,43,0,34,75,23,98.7,0,0
Cc1cccc(NC(=O)Nc2ccc(Oc3ncnc4ccn(C)c34)cc2)c1,0,0,0,0,0,0,31,0,0,97.1
COc1cc2c(cc1OCCN1CCNCC1)ncc1c3ccc(C#N)cc3[nH]c21,12,41,7,9,5,0,0,0,1,87
CNC(=O)c1ccccc1Nc1nc(Nc2ccc(N3CCOCC3)cc2)ncc1Cl.Cl [GSK1576028],12,5,39,0,58,30,24,98.7,68,99.9
COc1ccc(Nc2nccc(NCCNC(=O)c3cc4ccccc4s3)n2)cc1 [GSK1379896],6,55,10,29,12,0,0,5,0,0
Cc1occc1-c1ncc(OC[C@@H](N)Cc2c[nH]c3ccccc23)cc1-c1ccc2[nH]nc(C)c2c1.O=C(O)C(F)(F)F [GSK682037],11,7,0,0,96.5,95,94.5,38,17,99.5
CC(C)(C)c1ccc2nccc(Nc3cccc(O)c3)c2c1 [GW856795],0,0,40,0,0,0,0,5,0,0
COc1cc(Nc2nccc(N3CCC(NC(=O)c4cc5ccccc5s4)C3)n2)cc(OC)c1OC (stereo not drawn) [GSK1379760],0,0,30,11,13,11,0,8,17,0
CCCCc1nn2ncccc2c1-c1ccnc(Nc2ccc(N3CCN(C)CC3)cc2)n1 [GW684941],11,31,54,56,78,74,25,81,0,57
CCc1ccc(-c2ccc3c(c2)-c2c(cnn2C)S(=O)(=O)N3C)cc1,0,5,0,0,1,0,0,0,7,7
Cc1ccc(C)c(NC(=O)NC2CCN(c3ccnc(Nc4ccc(F)cc4)n3)C2)c1 (stereo not drawn) [GSK1379720],5,0,43,48,0,0,28,9,0,29
Cc1ccc(C(=O)Nc2ccc(Nc3ccnc4cc(-c5nccs5)ccc34)cc2O)cc1.Cl [GW494702],6,41,38,39,9,0,11,33,0,30
O=C(Nc1n[nH]c2nc(-c3ccc(O)cc3)ccc12)C1CC1 [SB-710363],32,0,0,70,0,0,0,0,0,92.2
